The record followed here is PubChem BioAssay (NCATS).

Results filed as inconclusive are left out. A number with no mark means an inactive call. Active and inactive are the calls of the source. Calls come from the whole dose curve; as a rule, active = well fitted inhibition curve with a large enough effect; inconclusive = small, poorly fitted or top-dose-only effect; inactive = no such curve, though single readings can be large or run the other way.
% is set by controls: 0 for no effect and ±100 for the full control effect; potency is the fitted concentration of half-maximal effect.
Note: nearly all actives have a fitted effect of over 60% in size.

One assay deals with Cytochrome P450 2D6 (Homo sapiens) (UniProt P10635). Briefly: qHTS Assay for Inhibitors and Substrates of Cytochrome P450 2D6 (AID 891).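 For activity change, negative = inhibition: luciferin methyl ether substrate demethylated by CYP2D6 with NADPH regeneration.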 The note with it: recombinant CYP2D6, luciferin-ME EGE luminescence; series mostly up to 57.1 µM; activity change, negative = inhibition: at the top concentration. A digest of the protocol: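 Human CYP2D6 (5 nM) with 30 uM Luciferin-ME EGE (at Km) in 100 mM KPO4, compound preincubated 10 min, then NADPH regeneration system for 60 min at room temperature. Luciferin read by luminescence; normalized to 1.43 uM quinidine.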
Cytochrome P450 2D6 (Homo sapiens), sequence (P10635 whole entry, looked up): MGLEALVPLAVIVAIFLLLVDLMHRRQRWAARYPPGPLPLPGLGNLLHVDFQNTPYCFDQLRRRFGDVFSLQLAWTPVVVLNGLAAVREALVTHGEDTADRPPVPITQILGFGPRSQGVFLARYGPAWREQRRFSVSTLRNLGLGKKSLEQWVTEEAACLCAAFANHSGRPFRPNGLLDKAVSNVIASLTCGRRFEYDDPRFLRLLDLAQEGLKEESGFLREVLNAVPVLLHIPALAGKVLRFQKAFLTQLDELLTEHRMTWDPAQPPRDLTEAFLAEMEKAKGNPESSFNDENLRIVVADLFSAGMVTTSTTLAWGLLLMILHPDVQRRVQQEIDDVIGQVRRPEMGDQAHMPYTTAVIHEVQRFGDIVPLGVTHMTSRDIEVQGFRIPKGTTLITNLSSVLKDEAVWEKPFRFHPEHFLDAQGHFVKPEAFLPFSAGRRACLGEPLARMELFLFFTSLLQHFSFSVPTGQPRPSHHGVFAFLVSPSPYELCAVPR
In general terms: Quantitative high-throughput screening tests each substance at several concentrations.
Regarding `CCC[C@@H]1C[C@@]1(CCC)C(NC(=O)c1ccccc1)c1cccc(Cl)c1` (some centres undefined), the Potency is 3.16 µM (active). Turning to `CC(C)[C@@H](CC(=O)N[C@@H]1CCCC[C@H]1C(=O)N[C@H](CC(=O)N[C@@H](CCC(=O)O)CC(=O)O)Cc1c[nH]c2ccccc12)NC(=O)C[C@H](Cc1ccccc1)NC(=O)[C@@H]1CCCC[C@H]1N`, the “activity change, negative = inhibition” value is 0.634%. For `CCC/C=C(\CCC)C(NS(=O)(=O)c1cccs1)c1ccc(C(=O)OC)cc1` (centres undefined), the Potency is 6.31 µM (active).

For `CC(C)C[C@@H](CC(=O)N[C@@H](CCCN)CC(=O)N[C@@H]1CCCC[C@H]1C(=O)N[C@H](CC(=O)N[C@@H](CCC(=O)O)CC(=O)O)Cc1c[nH]c2ccccc12)NC(=O)[C@@H]1CCCC[C@H]1N`, the “activity change, negative = inhibition” value was -10.2%. As for `CC(C)C[C@@H](CC(=O)N[C@@H](CCC(=O)O)CC(=O)O)NC(=O)[C@@H]1CCCC[C@H]1NC(=O)C[C@@H](NC(=O)C[C@H](Cc1c[nH]c2ccccc12)NC(=O)[C@@H]1CCCC[C@H]1N)C(C)C`, the “activity change, negative = inhibition” value is 7.12%.

Consider `NCCC[C@@H](CC(=O)N[C@@H]1CCNC[C@H]1C(=O)N[C@H](CC(=O)N[C@@H](CCC(=O)O)CC(=O)O)Cc1ccccc1)NC(=O)C[C@H](CO)NC(=O)[C@@H]1CCCC[C@H]1N`, for which the “activity change, negative = inhibition” value is 5.44%. Still for that read-out and setting: in the case of `CC(C)C[C@@H](CC(=O)N[C@@H](CCC(=O)O)CC(=O)O)NC(=O)[C@@H]1CNCC[C@H]1NC(=O)C[C@@H](NC(=O)C[C@H](Cc1c[nH]c2ccccc12)NC(=O)[C@@H]1CCCC[C@H]1N)C(C)C` it was -1.74%.

Consider `C[C@@H](C(=O)NCCc1c[nH]c2ccccc12)[C@H]1C[C@]1(C)[C@H](NC(=O)OCc1ccccc1)c1ccccc1`, for which the Potency was 2 µM (active). On the same count and under the same terms, in the case of `CCC/C=C(\CCC)C(NC(=O)c1ccc(C(F)(F)F)cc1)c1ccccc1` (centres undefined) it was 7.94 µM (active).

For the next assay, the target named is Cytochrome P450 2C19 (Homo sapiens) (UniProt P33261). The experiment in a line: qHTS Assay for Inhibitors and Substrates of Cytochrome P450 2C19 (AID 899). The note with it: recombinant CYP2C19, luciferin-H EGE luminescence; series mostly up to 57.1 µM; activity, negative = inhibition: at the top concentration. In outline: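 5 nM human CYP2C19 with 10uM Luciferin-H EGE (at KM) in 50mM KPO4, compound preincubated 10 min at 37C, then NADPH regeneration for 60 min at 37C. Luciferin read by luminescence after detection reagent; normalized to 57uM ketoconazole as full inhibition.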
Cytochrome P450 2C19 (Homo sapiens), sequence (P33261 whole entry, looked up): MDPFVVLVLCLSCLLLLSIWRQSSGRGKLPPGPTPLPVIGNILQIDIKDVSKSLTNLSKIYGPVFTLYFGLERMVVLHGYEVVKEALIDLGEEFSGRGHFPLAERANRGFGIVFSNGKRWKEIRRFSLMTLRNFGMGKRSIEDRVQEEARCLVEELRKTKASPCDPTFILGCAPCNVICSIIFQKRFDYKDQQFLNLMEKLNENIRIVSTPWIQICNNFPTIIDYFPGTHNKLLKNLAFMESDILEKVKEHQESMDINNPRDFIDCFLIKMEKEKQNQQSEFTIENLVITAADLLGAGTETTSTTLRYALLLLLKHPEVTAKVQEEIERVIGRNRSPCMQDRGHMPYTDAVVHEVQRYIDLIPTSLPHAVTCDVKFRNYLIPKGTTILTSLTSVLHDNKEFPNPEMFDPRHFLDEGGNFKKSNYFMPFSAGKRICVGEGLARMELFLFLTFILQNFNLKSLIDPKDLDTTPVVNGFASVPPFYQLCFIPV
As for `CCC/C=C(\CCC)C(NS(=O)(=O)c1ccc(C(F)(F)F)cc1)c1ccc(C(=O)OC)cc1` (centres undefined), the Potency is 2.51 µM (active). `CC(C)[C@@H](CC(=O)N[C@@H]1CCCC[C@H]1C(=O)N[C@H](CC(=O)N[C@@H](CCC(=O)O)CC(=O)O)Cc1c[nH]c2ccccc12)NC(=O)C[C@H](Cc1ccccc1)NC(=O)[C@@H]1CCCC[C@H]1N`: the “activity, negative = inhibition” value is -17.5%. As to `CC(C)C[C@@H](CC(=O)N[C@@H](CCCN)CC(=O)N[C@@H]1CCCC[C@H]1C(=O)N[C@H](CC(=O)N[C@@H](CCC(=O)O)CC(=O)O)Cc1c[nH]c2ccccc12)NC(=O)[C@@H]1CCCC[C@H]1N`, the “activity, negative = inhibition” value was 2.79%. In the case of `CCC/C=C(\CCC)C(NC(=O)Cc1ccccc1)c1ccc(C(=O)OC)cc1` (centres undefined), the Potency was 2.51 µM (active). Same read-out and setting: in the case of `CCC/C=C(\CCC)C(NS(=O)(=O)c1ccccc1)c1ccc(C(F)(F)F)cc1` (centres undefined) it was 7.94 µM (active); in that of `CCC/C=C(\CCC)C(NS(=O)(=O)c1ccc(Cl)cc1)c1ccccc1` (centres undefined), 0.398 µM (active).

For `CC(C)C[C@@H](CC(=O)N[C@@H](CCC(=O)O)CC(=O)O)NC(=O)[C@@H]1CCCC[C@H]1NC(=O)C[C@@H](NC(=O)C[C@H](Cc1c[nH]c2ccccc12)NC(=O)[C@@H]1CCCC[C@H]1N)C(C)C`, the “activity, negative = inhibition” value was -29.8%. For `COC(=O)[C@H](C)[C@@H]1C[C@@]1(C)[C@@H](NC(=O)OCc1ccccc1)c1ccccc1`, the Potency was 0.316 µM (active). Still for that read-out and setting: as for `CCC/C=C(\CCC)C(NS(=O)(=O)c1ccc(Cl)cc1)c1ccc(C(=O)OC)cc1` (centres undefined), the figure is 1.58 µM (active). Take `NCCC[C@@H](CC(=O)N[C@@H]1CCNC[C@H]1C(=O)N[C@H](CC(=O)N[C@@H](CCC(=O)O)CC(=O)O)Cc1ccccc1)NC(=O)C[C@H](CO)NC(=O)[C@@H]1CCCC[C@H]1N`: the “activity, negative = inhibition” value is 11.6%. Take `CCC/C=C(\CCC)C(NS(=O)(=O)c1ccc(C(F)(F)F)cc1)c1ccccc1` (centres undefined): the Potency was 0.398 µM (active). For the molecule `CCCC[C@@H]1C[C@H]1C(NC(=O)c1ccco1)c1ccc(Cl)cc1` (some centres undefined), the Potency was 0.316 µM (active). For the molecule `CC(C)C[C@@H](CC(=O)N[C@@H](CCC(=O)O)CC(=O)O)NC(=O)[C@@H]1CNCC[C@H]1NC(=O)C[C@@H](NC(=O)C[C@H](Cc1c[nH]c2ccccc12)NC(=O)[C@@H]1CCCC[C@H]1N)C(C)C`, the “activity, negative = inhibition” value was -8.34%. Turning to `CCC/C=C(\CCC)C(NS(=O)(=O)c1ccc(-c2ccccc2)cc1)c1ccc(C(=O)OC)cc1` (centres undefined), the Potency was 1.26 µM (active).

Take `C[C@@H](C(=O)NCCc1c[nH]c2ccccc12)[C@H]1C[C@]1(C)[C@H](NC(=O)OCc1ccccc1)c1ccccc1`: the Potency is 2.51 µM (active).
